Screens as filed in PubChem.
Sampled rows, rich in hits. Any-hit rate of the full collection: about 11%.
Sm TGR inh = inhibitors of Schistosoma mansoni thioredoxin glutathione reductase. actives 3% (n = 360,000). Potency, µM (highest dose often 114 µM), actives largely listed as inhibitors. purified TGR, DTNB reduction, TNB absorbance 405 nm; also: nearly all actives have a fitted effect of over 60% in size
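TGR 20 nM + NADPH 100 uM (dispensed conc.), cpd preinc 15 min RT; start with NADPH (500 uM addition) then DTNB (15 mM addition). Kinetic TNB absorbance, 405 nm filter. Four-parameter Hill fit across titration.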
NS1 inh = blocks influenza NS1 protein function. Potency, µM (titrated, usually from 46.1 µM). actives 0.4% (n = 270,000); calls by dose curve; also: actives are rising curves; nearly all actives have a fitted effect of over 50% in size
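OD600 was taken as the measure of yeast growth restored by compound in an NS1-expressing S. cerevisiae strain. Cells had been washed out of glucose medium and diluted 1:100 into galactose -URA medium, pH 6.0.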
Pf growth 48h = P. falciparum growth inhibition at 48 hours (one generation); P. falciparum luciferase growth in erythrocytes, 48 h; Potency, µM (series often up to 28.7 µM), actives largely listed as inhibitors; actives 5.9% (n = 310,000); AID 504832
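First compound was added to culture medium, then infected red cells at 0.1% parasitemia and 2% hematocrit (final). After incubation at 37 C under 5% CO2, luciferase detection reagent was dispensed and light output recorded.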
AMA1-RON2 inh = disrupts binding of P. falciparum AMA1 to RON2 | AID 720542 | AlphaScreen AMA1-biotinylated RON2 peptide binding | actives 0.2% (n = 360,000) | Potency, µM (highest dose often 58.2 µM), hits mostly inhibitors; also: nearly all actives have a fitted effect of over 45% in size
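AMA1 (3D7) with his tag at 25 nM final met compounds first, then biotinylated RON2 peptide at 25 nM; detection used donor plus acceptor beads, 10 µg/mL apiece, read by AlphaScreen after 30 min at room temperature.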
Pf growth 96h = P. falciparum growth inhibition at 96 hour, primary screen for plastid delayed-death inhibitors; P. falciparum luciferase reporter growth, 96 h; Potency, µM (highest dose often 28.7 µM), most hits filed as inhibitors; actives 6.9% (n = 320,000)
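Compounds incubated with erythrocytes infected by luciferase-expressing P. falciparum (2% hematocrit, 0.05% parasitemia final) for 96 hours, 37 C in 5% CO2. Growth inhibition scored as decreased luciferase luminescence.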
Of the large screens only hits and unclear results are named; the others gave an inactive call. Unless noted, calls follow the shape of the dose curve; as a rule, active = well fitted curve in the direction sought with a large enough effect; inconclusive = small, poorly fitted or top-dose-only effect, or another doubt; inactive = no such curve, though single readings can be large; an effect the other way counts as inactive or inconclusive.

NC(=O)CSc1nc2ccccc2n1-c1ccccc1	Pf growth 96h 9.3µM
CC(=O)Nc1ccc(NC(=O)CSc2nccn2Cc2ccc3c(c2)OCO3)cc1	none (no result: NS1 inh, Pf growth 48h, AMA1-RON2 inh, Pf growth 96h)
CCC(Oc1ccccc1F)C(=O)NCCCn1ccnc1 (centres undefined)	none
CCc1nnc(NC(=O)C2=CCN(S(=O)(=O)c3ccc(F)cc3)CC2)s1	Pf growth 96h inconclusive
Cc1ccc(C)c(OC(=O)CSc2nnc(-c3ccc4c(c3)OCO4)o2)c1	none (no result: NS1 inh, Pf growth 48h, AMA1-RON2 inh, Pf growth 96h)
CCC(=O)c1ccc(OCC(=O)Nc2ccc(N3CCOCC3)cc2N2CCOCC2)cc1	Pf growth 48h inconclusive, Pf growth 96h 2.9µM
COc1ccccc1NC(=O)CSc1oc(-c2ccccc2)nc1S(=O)(=O)c1ccc(C)cc1	none (no result: NS1 inh, Pf growth 48h, AMA1-RON2 inh, Pf growth 96h)
Oc1ccc(NC(=S)N=Nc2c(O)[nH]c3ccccc23)cc1	none (no result: Sm TGR inh)
Cc1ccc(C(=O)O/N=C/c2c(N3CCOCC3)n(C)c3ccccc23)cc1	Pf growth 48h inconclusive, Pf growth 96h 3.3µM
O=c1ccn(C2OC(COP(=O)(O)OC3C(CO)OC(n4ccc(=O)[nH]c4=O)C3O)C(O)C2O)c(=O)[nH]1 (centres undefined)	none (no result: Sm TGR inh, NS1 inh, AMA1-RON2 inh)
CCCCCCCNC(=O)C1(CC2CC(c3cccc(Br)c3)=NO2)CCNCC1 (centres undefined)	Sm TGR inh 25µM, Pf growth 48h inconclusive, Pf growth 96h 12µM
C=CCNc1nc2c(c(=O)[nH]c(=O)n2C)n1CC(O)COc1ccc2ccccc2c1 (centres undefined)	none
Cc1cc(=O)n2nc(N3CCC(C(=O)NCc4cccc(Br)c4)CC3)sc2n1	Pf growth 48h inconclusive, Pf growth 96h inconclusive
COc1ccccc1C(=O)NCC(=O)NNC(=O)C1COc2ccccc2O1 (centres undefined)	none (no result: NS1 inh)
Cc1ccc(S(=O)(=O)NCC(c2ccco2)S(=O)(=O)c2ccccc2)cc1 (centres undefined)	Sm TGR inh 0.4µM, Pf growth 96h inconclusive (no result: NS1 inh)
Cc1ccc(C2C=C(c3ccccc3)Nc3nc(N4C(=O)CCC4=O)nn32)cc1 (centres undefined)	Sm TGR inh 22µM
CCOc1nc(SCCOc2ccc(C)cc2)nc(N(C)C)n1	Pf growth 48h 9.3µM, Pf growth 96h inconclusive
N#Cc1c(Cl)nc(-c2ccncc2)nc1-c1ccccc1	none
CCN1C(=O)/C(=C2\C=Cc3ccccc3N2CC)SC1=S	AMA1-RON2 inh 1.2µM, Pf growth 96h inconclusive
CCCc1cc(=O)oc2c3c(cc(OCC(=O)NCc4ccncc4)c12)OC(C)(C)CC3	Pf growth 96h inconclusive
CC(C)c1ccc(NC(=O)c2cc3c(s2)-c2ccccc2SC3)cc1	none (no result: NS1 inh, Pf growth 48h, AMA1-RON2 inh, Pf growth 96h)
Cc1c(N2C(=O)CS/C2=N\N=C\c2ccc(Cl)cc2)c(=O)n(-c2ccccc2)n1C	none
Cc1ccc(-c2nc3sc4c(c3c(=O)n2N)CCCC4)cc1	Pf growth 96h 7.38µM (no result: Pf growth 48h)
CSc1nnc(NC(=O)c2cc(=O)c3cc(C)c(C)cc3o2)s1	none (no result: NS1 inh, Pf growth 48h, AMA1-RON2 inh, Pf growth 96h)
CCS(=O)(=O)N1Cc2cc(C(=O)N(C)C)nc(-c3cccc(-c4ccc(F)cc4)c3)c2[C@@H]1CCO	none (no result: Sm TGR inh, NS1 inh, Pf growth 48h, Pf growth 96h)
COc1ccc(S(=O)(=O)CCC(=O)NCCc2ccc(S(N)(=O)=O)cc2)cc1	Sm TGR inh 40µM, Pf growth 96h 9.3µM
COc1cc(C2c3[nH]c4ccccc4c3C[C@H]3C(=O)N(C4CC4)CC(=O)N23)ccc1OC(C)C (some centres undefined)	Pf growth 48h 9.3µM, Pf growth 96h 9.3µM
CC1(C)Cc2c(sc(NC(=O)C(C)(C)C)c2C#N)C(C)(C)N1	Pf growth 48h inconclusive, Pf growth 96h 3.3µM
COc1ccc(-c2cn3c(n2)sc2cc(C(=O)NCC(C)c4ccccc4)ccc23)cc1 (centres undefined)	Sm TGR inh 79.4µM (no result: NS1 inh, Pf growth 48h, AMA1-RON2 inh, Pf growth 96h)
O=C(CNC(=O)c1ccccc1)OCc1cccc([N+](=O)[O-])c1	none
CCc1ccc(N(CC(=O)N2CCOCC2)S(C)(=O)=O)cc1	Pf growth 96h 13µM
C=CCN1C(=O)/C(=N/n2cnnc2)c2ccccc21	none
O=C(CCCCCn1c(=O)[nH]c2ccsc2c1=O)N1CCCCC1	Pf growth 48h 12µM, Pf growth 96h inconclusive
CC(c1ccccc1)n1c(SCC(=O)N2CC(=O)Nc3ccccc32)nc2ccccc2c1=O (centres undefined)	NS1 inh inconclusive, Pf growth 48h 13.1µM, Pf growth 96h 5.22µM
